Measured values reported in article PMC7819943, “Rice protein-binding microarrays: a tool to detect cis-acting elements near promoter regions in rice”.
Over roughly 68,000 sequences, “fluorescence intensity (a.u.)” has its median near 9,100; the highest 2% begin near 16,000. Only a selection was taken, and the highest values are over-represented in it overall.

target: OsWRKY34 (Oryza sativa, UniProt Q0JBA9 1-250); assay: protein-binding microarray (RPBM); PBS, 2% BSA, 51.3 ng/ul salmon testes DNA, 50 uM zinc acetate, 200 nM TF, 25 C, 1 h; high values mean tight binding; settings: protein: recombinant; tags: N-terminal polyhistidine and DsRed monomer fusion (pET32a); label: CyDye5-dUTP incorporated in the synthesized complementary strand; 3' TTTTT single-stranded linker to array surface; dsDNA, one strand shown
Method in brief: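 Binding signal is reported as fluorescence intensity per feature (arbitrary units) from an Axon 4000B scanner. Incubation used 200 nM of each Ni–NTA-purified, N-terminally polyhistidine- and DsRed-fused transcription factor from E. coli BL21-CodonPlus on a double-stranded custom Agilent array for 1 h at 25 °C, with 50 µM zinc acetate in the buffer, followed by washing.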

Sequence of OsWRKY34 (Q0JBA9 entry or part of it): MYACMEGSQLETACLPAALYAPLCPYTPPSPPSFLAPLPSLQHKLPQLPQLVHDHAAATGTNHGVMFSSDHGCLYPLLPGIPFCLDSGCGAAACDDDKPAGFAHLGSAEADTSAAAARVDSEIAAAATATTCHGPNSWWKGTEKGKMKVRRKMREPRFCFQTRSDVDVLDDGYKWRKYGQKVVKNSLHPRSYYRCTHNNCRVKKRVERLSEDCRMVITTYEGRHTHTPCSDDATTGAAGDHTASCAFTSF

Sequence	binding signal
ATTATTTTTGGTTGTTCTATTTATTTTCTTAAAATAATTCCGGAGTCACCTAGTGCAG	11300 fluorescence intensity (a.u.)
TACCTCCATATTTTAATGTATGACGCCGTTGACTTTTTATCGGAGTCACCTAGTGCAG	28900 fluorescence intensity (a.u.)
GGGTGAGTGCGCGTGCGTTGTGAGTGTTTGTATTGTACTGCGGAGTCACCTAGTGCAG	9790 fluorescence intensity (a.u.)
GAGTGCCATTGAATCCTTCTGTTGCGTTGACCACCAAATGCGGAGTCACCTAGTGCAG	16500 fluorescence intensity (a.u.)
TATATTTTAATATTTTAATGTATGACGTCGTTGACTTTTTCGGAGTCACCTAGTGCAG	13800 fluorescence intensity (a.u.)
CCTTTGTTCTTGCCGTCTCTTTTTTTTTTTTACAGAAGAACGGAGTCACCTAGTGCAG	14600 fluorescence intensity (a.u.)
TTGGTGGGCCGTTATTTTGTTTGGGCTGGATTTGCACGTTCGGAGTCACCTAGTGCAG	11700 fluorescence intensity (a.u.)
TTTTGTGGTATTTTAAACATGGTTTATATTTCTTATATTTCGGAGTCACCTAGTGCAG	9830 fluorescence intensity (a.u.)
CATTTGACTTTTTTCTAGTCAAAGTTATTTATATTTAATTCGGAGTCACCTAGTGCAG	14100 fluorescence intensity (a.u.)
CGGAGTCGGTCAAGCTTAACCACTATTCCTTTCCGGATTGCGGAGTCACCTAGTGCAG	61500 fluorescence intensity (a.u.)
CTTTAGTTAAAGTCAAAGTGCTTCAAGTTTGACTAAGTTTCGGAGTCACCTAGTGCAG	9150 fluorescence intensity (a.u.)
TTATTTTTCGTTCCTTCTTTTTTTCTCTCTCACTTTTCTCCGGAGTCACCTAGTGCAG	11300 fluorescence intensity (a.u.)
TCGCCGCTTTCCCTTTCTCCCCTGCGCTCTCACGTCAAACCGGAGTCACCTAGTGCAG	8970 fluorescence intensity (a.u.)
CTCGTCGTCGCCTCCGCTCCTTGCGCCATCTCGCGGCGCCCGGAGTCACCTAGTGCAG	9480 fluorescence intensity (a.u.)
TCTCTCCATCCATCCCTGCTGCTTCTCCATCTCGCATCTGCGGAGTCACCTAGTGCAG	16700 fluorescence intensity (a.u.)
GTTTCAGGTTTTTGCAGCCAACAGTTTTGCTGATTTTTTACGGAGTCACCTAGTGCAG	9480 fluorescence intensity (a.u.)
TCCGGAGTCTGCACCCATCTTCCCCACGTGCGCGCCCATCCGGAGTCACCTAGTGCAG	8980 fluorescence intensity (a.u.)
AATATTTTTTTTTACTGTTTTCACTTTGACCATTAATATTCGGAGTCACCTAGTGCAG	9790 fluorescence intensity (a.u.)
AACAGTTGACGCAGGTGGCAGAGTTGCTAGTTCTTGCCCTCGGAGTCACCTAGTGCAG	61500 fluorescence intensity (a.u.)
TTGGGGTTGGACCGGTTTTCATCTGTTCTTGTCCTGAGAGCGGAGTCACCTAGTGCAG	10800 fluorescence intensity (a.u.)
TGGAAGTCTGGAAGGCGCTGTACCTTCGTCTCGCCCGTCACGGAGTCACCTAGTGCAG	8650 fluorescence intensity (a.u.)
GATGCCTGCCAATCTGCCATGCCATTATATCTGCAGTTCTCGGAGTCACCTAGTGCAG	12000 fluorescence intensity (a.u.)

Sequence	binding signal
CATCAGTACAGGCCCAACTTAAAAATTGCTCGGCCCATTTCGGAGTCACCTAGTGCAG	8850 fluorescence intensity (a.u.)
CCTCTCTTTCTCTCACTCTCTGTGACTCTTGTCTTTTTGTCGGAGTCACCTAGTGCAG	8390 fluorescence intensity (a.u.)
CCGTATTTTAATGCACGACACCTTTGACTTTTTGATAAACCGGAGTCACCTAGTGCAG	9990 fluorescence intensity (a.u.)
GAATTGTTGACCACGTGTTTCTGTTTGGACTCCTTTTTTTCGGAGTCACCTAGTGCAG	16400 fluorescence intensity (a.u.)
ATCTAGCCTATCGCTCTTGTGTTCTCGGTGTGTACTTGGTCGGAGTCACCTAGTGCAG	16600 fluorescence intensity (a.u.)
GAGTTATCCTCACCACCCACCGCTCGTCGCCTCCACTCCGCGGAGTCACCTAGTGCAG	8120 fluorescence intensity (a.u.)
TTTCCTTTACTTTGGTGGTTCTTTTTTTTTTCTTTGTTTCCGGAGTCACCTAGTGCAG	11400 fluorescence intensity (a.u.)
ATTTTTTATTTCTTTTGTTTCAAATTTCAGTTCTTTTTATCGGAGTCACCTAGTGCAG	9720 fluorescence intensity (a.u.)
TTCACGTTCAATGTTTGACCGTTCGTCTTATTTGAAAATTCGGAGTCACCTAGTGCAG	8550 fluorescence intensity (a.u.)
ACCGTTGATTTTTTTAAACATGTTTGACCGTTCGTCTTATCGGAGTCACCTAGTGCAG	17100 fluorescence intensity (a.u.)
AAGACACAGCTTCAACACGTAACCTATGCACTACACACTACGGAGTCACCTAGTGCAG	11700 fluorescence intensity (a.u.)
AATCGCTTTCTCTCTCTTCTTCCTTGCTCTCTCATACAACCGGAGTCACCTAGTGCAG	10200 fluorescence intensity (a.u.)
GGCTCGTGCACCTGCTCTCGTCTTTTCCACCGCTTTTTTTCGGAGTCACCTAGTGCAG	16800 fluorescence intensity (a.u.)
CTTTCGCGTTTTCCTTGGGTTTGACAATGGGCTACATTGCCGGAGTCACCTAGTGCAG	9400 fluorescence intensity (a.u.)
TTTAATGTATGGTGCCGTTGACTTTTTTTATCAATATTTGCGGAGTCACCTAGTGCAG	41200 fluorescence intensity (a.u.)
TTTCTGGGATATTCCATCTCATTACAGCACTCATTCTTTACGGAGTCACCTAGTGCAG	9350 fluorescence intensity (a.u.)
TTTGGTCAAACTTAAAAAAGTTTGACTACAACTAAATTCACGGAGTCACCTAGTGCAG	8740 fluorescence intensity (a.u.)
TGTTTGACACCATTGACTTTTTAGTATGTGTTTGACCATTCGGAGTCACCTAGTGCAG	13200 fluorescence intensity (a.u.)
CCCCAGCCCAGTTGGGCCCAAACTGTCCATTCCAGCCATCCGGAGTCACCTAGTGCAG	8330 fluorescence intensity (a.u.)
GTTCTCGGTGTGTACTTGGTCCATCAGTCTCTTCAGATCTCGGAGTCACCTAGTGCAG	8120 fluorescence intensity (a.u.)
AACTATTTTTTTATGGGTTTGTTGTGTAGATCATGTAGCACGGAGTCACCTAGTGCAG	11100 fluorescence intensity (a.u.)
GCCGTTGACTTTTTTAAACATGTTTGACCGTTCGTCTTATCGGAGTCACCTAGTGCAG	45200 fluorescence intensity (a.u.)

Sequence	binding signal
ACCTTTTATGGTGGGGTAGGAGTAGGTGACGGTGGAGATTCGGAGTCACCTAGTGCAG	19000 fluorescence intensity (a.u.)
TTTCGGTTTTGCTACTTCACATGCGCATATTTTTGGAGGGCGGAGTCACCTAGTGCAG	9330 fluorescence intensity (a.u.)
ACAAATGGTCAAACGTTGGTCGAAAAGTCAACGGCGTCATCGGAGTCACCTAGTGCAG	13700 fluorescence intensity (a.u.)
GTCCTCGTTTTTTTTTTCCTTCTCTTTTTCTTTTCCTTTTCGGAGTCACCTAGTGCAG	9450 fluorescence intensity (a.u.)
CCTCTCTGATTCGTCACCGCCACCGCCGCGTCGTCCCGCGCGGAGTCACCTAGTGCAG	9730 fluorescence intensity (a.u.)
CAGAGCTCTTCCTGCTGTACCTACCAAGCTCTTACTTTGACGGAGTCACCTAGTGCAG	8060 fluorescence intensity (a.u.)
GGAGATCCTGAGGCAGCGGGGAGAGGGGAGGTGGGCGATGCGGAGTCACCTAGTGCAG	10500 fluorescence intensity (a.u.)
GATTTCTGTGTTTTTCCTGTGGTCCAATCAAACGGTCATTCGGAGTCACCTAGTGCAG	12700 fluorescence intensity (a.u.)
AAACACCAGCGCGGCCCTCGCCCTCGCCGTCGCCATTTCCCGGAGTCACCTAGTGCAG	8520 fluorescence intensity (a.u.)
GTACACCGAAAGAAACCAACTCGTGTCCATCCATCCGTCTCGGAGTCACCTAGTGCAG	8070 fluorescence intensity (a.u.)
TTTAGTACGTGTTTGACCATTCGTCTTATTAAAAAAATTTCGGAGTCACCTAGTGCAG	9130 fluorescence intensity (a.u.)
GTGGCGCGAGGGGAGGGAAGGGTAGGGCGGCGCGGCGGCGCGGAGTCACCTAGTGCAG	9730 fluorescence intensity (a.u.)
CCCTATCCATTAATTACTCGCTTCGTGGTCGGAATCCATGCGGAGTCACCTAGTGCAG	8200 fluorescence intensity (a.u.)
GGGTGAGTGTGTGTTGTGCGTTGTGAGTGTGTATGTGTTTCGGAGTCACCTAGTGCAG	17200 fluorescence intensity (a.u.)
GCATTTCGTGTTCCCTTTTTGCCTTTTTTTCCCCTTTTCTCGGAGTCACCTAGTGCAG	10300 fluorescence intensity (a.u.)
CCATCAGTTGACCATGTGTTGACCGTTAACTCTCAAGTAACGGAGTCACCTAGTGCAG	9190 fluorescence intensity (a.u.)
GCTATCGCCGGTTTCGTCATCAATAATCTTCTCTGCCTCTCGGAGTCACCTAGTGCAG	8820 fluorescence intensity (a.u.)
TCATGGGAGCAATTGCGCGATGTTTTTGTTCTTAACTTTCCGGAGTCACCTAGTGCAG	8050 fluorescence intensity (a.u.)
CACCACCCAGATCTGTCTCGTCTCTGTTCTTGCCTTCGCTCGGAGTCACCTAGTGCAG	11900 fluorescence intensity (a.u.)
GGGAGAGGTGGAGACCAGGAGGTGGGGTGGCGGAGGTCATCGGAGTCACCTAGTGCAG	14300 fluorescence intensity (a.u.)
TGTTTTCACTTTCCTCTTCAGTCTTCTTCCTTCTTTCGTTCGGAGTCACCTAGTGCAG	9140 fluorescence intensity (a.u.)
CTTTAATTTTAATTAGAGTTTCTTGCATCGGTTTCCAATGCGGAGTCACCTAGTGCAG	27700 fluorescence intensity (a.u.)

Sequence	binding signal
TCGCTCTCGTTGGATTCGGTTTGGTTTGGTTTGGGCCATGCGGAGTCACCTAGTGCAG	18700 fluorescence intensity (a.u.)
ACTTTGATCATAAAATGAGTTACTCTTACTTTCTTTTATTCGGAGTCACCTAGTGCAG	8920 fluorescence intensity (a.u.)
CCCCATTCACTTCCACAGACAAGTAGCATCACCTTTCAGTCGGAGTCACCTAGTGCAG	8710 fluorescence intensity (a.u.)
AACTTTCTCCCACCGGCCACCGCGCGTCTCTTGCCACGACCGGAGTCACCTAGTGCAG	12200 fluorescence intensity (a.u.)
GTCCTTTACACTGATCCTGCACATCGCTCACTGTTTTCTTCGGAGTCACCTAGTGCAG	16800 fluorescence intensity (a.u.)
CGGAACCGCTCCTCGAGAAGCTCTCGAATTCCTCGTCGTCCGGAGTCACCTAGTGCAG	9310 fluorescence intensity (a.u.)
GTGGGTTGGGGTCGGCGAGGGATCCGGGCGGCGGGGTATGCGGAGTCACCTAGTGCAG	14000 fluorescence intensity (a.u.)
GTAGCCGCTTCCTGCCTTCCTTCCCCTTGCTCTTGCATTTCGGAGTCACCTAGTGCAG	8340 fluorescence intensity (a.u.)
GACACCACATAAAGACACCCATCCCCGTGATCAACTACCTCGGAGTCACCTAGTGCAG	8320 fluorescence intensity (a.u.)
GATGGTGTGTGTGTGTGGCTGTGTGCACCTAAGAATTTCTCGGAGTCACCTAGTGCAG	10400 fluorescence intensity (a.u.)
GCTGTTGACTTTTTCTCACGTGATTGACCTTTCGTCTTATCGGAGTCACCTAGTGCAG	28400 fluorescence intensity (a.u.)
AGAGGGATGGGTGTTTGATTGGAGTGGGTTGGGAGCCATGCGGAGTCACCTAGTGCAG	9390 fluorescence intensity (a.u.)
AGATTTTTTTGAACTTTCTGTCTGGGTCGGCTGTTTGTGTCGGAGTCACCTAGTGCAG	10500 fluorescence intensity (a.u.)
CATGCCAATCATAAATAATGACATATTGGTTGACTTTTTGCGGAGTCACCTAGTGCAG	11000 fluorescence intensity (a.u.)
TTTCCGCATTTCCGCTCCTCTCTTTTTTACCCTTGACATGCGGAGTCACCTAGTGCAG	8530 fluorescence intensity (a.u.)
GGAGGAGTACGACGGGGTGGGAGCGGCGGTGGGTGGGATGCGGAGTCACCTAGTGCAG	11500 fluorescence intensity (a.u.)
CATATCCGTTTTTGCTCGGGTGGGCTGGGTTAGGGACTCACGGAGTCACCTAGTGCAG	19000 fluorescence intensity (a.u.)
ACGACCCCTCCAACACATTTCCCTCGCGTCTCGTTGCGATCGGAGTCACCTAGTGCAG	8480 fluorescence intensity (a.u.)
GGCTCAACAAATAATGTGAAGATCTCTCATTTTCATTTTCCGGAGTCACCTAGTGCAG	8050 fluorescence intensity (a.u.)
TTTTGGTTTTATGAGGCGGTGGATGGATACTTGTTACACTCGGAGTCACCTAGTGCAG	10300 fluorescence intensity (a.u.)
TGTCTACATACGCTCAATCCATTATTCCCCTATTACATCACGGAGTCACCTAGTGCAG	9500 fluorescence intensity (a.u.)
